Source: PubChem
In the library only some 7.2% were active in any assay of this set; here they are far more common.
Bfl-1 A1 inh – inhibitors of the anti-apoptotic protein A1, read as caspase activation. caspase activation, % (no concentration beside the values). AID 2462. MEF A1-2A-BIM cells, Caspase-Glo 3/7 luminescence, 3 h; percent of clofoctol response, vehicle zero. 0.066% of 330,000 active;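 active = over half of replicate activation scores above 10%, or exactly half above 10 with the replicate mean above 10; inconclusive = replicate mean below 10 yet half the replicates above 10; inactive = over half of replicates below 10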
ALR inh – inhibitors of human sulfhydryl oxidase ALR. inhibition, % (concentration not given with the values). 3.8% of 290,000 active. purified ALR, DTT oxidation, H2O2 HRP-luminol luminescence. AID 485317;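 active = mean replicate inhibition above about 79%, with every replicate also reaching it, limit read from the data; inconclusive = only one of the two criteria met; inactive = mean below limit and not every replicate reaching it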
Target sequence (P55789 whole entry, looked up): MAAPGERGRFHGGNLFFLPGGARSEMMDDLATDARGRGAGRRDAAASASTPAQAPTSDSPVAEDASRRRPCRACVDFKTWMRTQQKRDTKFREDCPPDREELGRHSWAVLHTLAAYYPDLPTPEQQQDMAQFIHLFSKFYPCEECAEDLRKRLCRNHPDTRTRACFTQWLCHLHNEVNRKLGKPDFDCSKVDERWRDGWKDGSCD
AHR act – activates the human aryl hydrocarbon receptor | P35869 | activation, % at 5 µM | AHR-responsive luciferase reporter cells, luminescence | 2.5% of 320,000 active; in the data active = activation above about 47%;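 note: 0% = vehicle wells and 100% = reference agonist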
VLA-4 inh – inhibition in a human VLA-4 binding assay. VLA-4 expressing cells, ligand binding flow cytometry. inhibition, % (about 7 µM as worked out from the volumes in the protocol). 0.2% of 330,000 active; in the data active = inhibition above about 50%
Efflux pump mplx – inhibitors of Candida antifungal efflux pumps expressed in yeast | inhibition, % at 10 µM | 0.44% of 330,000 active | S. cerevisiae Candida pump triplex, Nile Red efflux;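 active = plate passing quality check with inhibition over a set limit, or well fluorescence over plate mean plus 4 SD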;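 note: Nile Red retained in pooled yeast measured as flow cytometry median fluorescence; 0% = buffer negative control and 100% = Enniatin B positive control; higher means more Nile Red kept so more efflux inhibition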
Mot1-301 SUMO – inhibitors of SUMOylation pathway: yeast Mot1-301 growth rescue; S. cerevisiae Mot1-301 growth rescue, ATP luminescence, 38.5C; percent above DMSO median, 100 means doubled; growth rescue, % at 18.8 µM; 1% of 320,000 active;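 active = every valid replicate shows activation above 250% relative to neutral control wells; inactive = the rest, any valid replicate at or below 250%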;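 note: OY570 slx delta 5 strain wells were the positive control but not used for scaling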
An asterisk follows results filed as active.

Cc1ccc(S(=O)(=O)NCc2ccccc2)s1 was read as Bfl-1 A1 inh 0, ALR inh 2, AHR act 0, VLA-4 inh 4, Efflux pump mplx 0 and Mot1-301 SUMO 2.
Screening COc1cccc(-c2nn(C)c3sc(C(=O)NCCCN(C)Cc4ccccc4)cc23)c1 returned Bfl-1 A1 inh 0, ALR inh 3, AHR act 13, VLA-4 inh 36, Efflux pump mplx 0 and Mot1-301 SUMO -4.
`O=C(NNc1c2ccccc2nc2ccccc12)c1cccc(O)c1` gave Bfl-1 A1 inh -1, ALR inh 99*, AHR act 32, VLA-4 inh -3, Efflux pump mplx 0 and Mot1-301 SUMO 1.
O=C(CC1Oc2ccccc2NC1=O)NCCc1ccccc1 (centres undefined) was read as Bfl-1 A1 inh 1, ALR inh 86*, AHR act 9, VLA-4 inh 17, Efflux pump mplx 0 and Mot1-301 SUMO -12.
Screening CCOC(=O)C1=C(N)Oc2cc(O)ccc2C1c1ccc(Br)cc1 (centres undefined) returned Bfl-1 A1 inh 1, ALR inh 2, AHR act 1, VLA-4 inh 8, Efflux pump mplx 0 and Mot1-301 SUMO -12.
Screening Cc1c(Cl)c(C(=O)NNC(=S)Nc2ccc(F)cc2)nn1C returned Bfl-1 A1 inh 1, ALR inh 81*, AHR act -6, VLA-4 inh 7, Efflux pump mplx 0 and Mot1-301 SUMO inactive.
`CCN(C(=S)NC(=O)CCc1ccccc1)c1ccccc1` gave Bfl-1 A1 inh 0, ALR inh 77*, AHR act 2, VLA-4 inh 0, Efflux pump mplx 0 and Mot1-301 SUMO -13.
`O=S(=O)(c1ccc2ccccc2c1)N(CC1CO1)c1ccccc1` (centres undefined) gave Bfl-1 A1 inh 0, ALR inh -34, AHR act 1, VLA-4 inh -1, Efflux pump mplx 0 and Mot1-301 SUMO -3.
For Cn1c(=O)c2sccc2n2c(CCCC(=O)NCc3ccc(F)cc3)nnc12 the results were Bfl-1 A1 inh 0, ALR inh -22, AHR act -3, VLA-4 inh -4, Efflux pump mplx 0 and Mot1-301 SUMO 260.
For O=C(NNC(=O)c1ccccc1-n1cccc1)c1ccc(Cl)cc1 the results were Bfl-1 A1 inh -1, AHR act 62*, VLA-4 inh -3, Efflux pump mplx 0 and Mot1-301 SUMO 3.
O=C1C2=C(Nc3ccccc3SC2c2ccco2)c2ccccc21 (centres undefined) was read as Bfl-1 A1 inh 1, ALR inh 2, AHR act 70*, VLA-4 inh 15 and Efflux pump mplx 0.
For Cc1ccccc1NCc1ccc([N+](=O)[O-])s1 the results were Bfl-1 A1 inh 1, AHR act -2, VLA-4 inh 0, Efflux pump mplx 0 and Mot1-301 SUMO 14.
Screening Cc1cc(C)nc(N/N=C/c2ccccc2OCc2cccc(Br)c2)n1 returned Bfl-1 A1 inh 1, ALR inh -8, AHR act 15, VLA-4 inh -8, Efflux pump mplx 0 and Mot1-301 SUMO 1.
Nc1nc(Cl)nc2ccc(Br)cc12 was read as Bfl-1 A1 inh 0, ALR inh -11, AHR act 59*, VLA-4 inh -19, Efflux pump mplx 0 and Mot1-301 SUMO 7.
`CC(C)[C@H](NC(=O)c1ccco1)C(=O)N(C)Cc1ccc(C(F)(F)F)cc1` gave Bfl-1 A1 inh 0, ALR inh 3, AHR act -2, VLA-4 inh 5, Efflux pump mplx 0 and Mot1-301 SUMO -12.
CC(C)CC(C(=O)OCC(=O)c1c(N)n(C)c(=O)n(C)c1=O)N1C(=O)c2ccccc2C1=O (centres undefined) was read as Bfl-1 A1 inh 1, ALR inh 1, AHR act 0, VLA-4 inh 7, Efflux pump mplx 0 and Mot1-301 SUMO 4.
Fc1cccc(/C=N/Nc2ccc3ccccc3n2)c1 was read as Bfl-1 A1 inh 0, ALR inh -11, AHR act 16, VLA-4 inh -6, Efflux pump mplx 0 and Mot1-301 SUMO 10.
Screening CC1(C)Oc2ccc3ccc(=O)oc3c2/C(=C/NNC(N)=S)C1=O returned Bfl-1 A1 inh 0, ALR inh 88*, AHR act 4, VLA-4 inh 18, Efflux pump mplx 0 and Mot1-301 SUMO -8.
`CCc1ccc(NC(=O)C2C3/C=C\CCCCC32)cc1` (centres undefined) gave Bfl-1 A1 inh 0, ALR inh -4, AHR act -1, VLA-4 inh 27, Efflux pump mplx 0 and Mot1-301 SUMO -9.
N#C/C(=C\c1cn[nH]c1-c1ccc(Cl)cc1)C(=O)NC1CC1 was read as Bfl-1 A1 inh 0, ALR inh 73, AHR act 85*, VLA-4 inh -11, Efflux pump mplx 0 and Mot1-301 SUMO -1.
`Cc1ccc2c(c1)sc(=NC(=O)C1CC1)n2C` gave Bfl-1 A1 inh -2, AHR act 54*, VLA-4 inh -1, Efflux pump mplx 0 and Mot1-301 SUMO 10.
For Cc1ccc(S(=O)(=O)N/N=C2/CC(c3ccccc3)Oc3ccccc32)cc1 (centres undefined) the results were Bfl-1 A1 inh -1, ALR inh 2, AHR act 6, VLA-4 inh 6, Efflux pump mplx 0 and Mot1-301 SUMO 4.
Screening Cc1ccc(O)c(CNc2cnc3ccccc3c2)c1 returned Bfl-1 A1 inh 1, ALR inh 98*, AHR act 10, VLA-4 inh -1, Efflux pump mplx 0 and Mot1-301 SUMO 2.
For COc1ccc(-c2nc(CS(=O)CC(=O)NCc3ccc(Cl)cc3)c(C)o2)cc1 (centres undefined) the results were Bfl-1 A1 inh 1, ALR inh 99*, AHR act 2, VLA-4 inh -23, Efflux pump mplx 0 and Mot1-301 SUMO 7.
N#C/C(=C/c1cccnc1)c1ccccc1 was read as Bfl-1 A1 inh 0, ALR inh -5, AHR act -9, VLA-4 inh 11, Efflux pump mplx 0 and Mot1-301 SUMO 119.
CCN(CCNC(=O)CN(C)S(=O)(=O)c1cccc2nsnc12)c1ccccc1 was read as Bfl-1 A1 inh -1, ALR inh 98*, AHR act 9, VLA-4 inh 7, Efflux pump mplx 0 and Mot1-301 SUMO -12.
Screening CC(C)Nc1ccc(C(CC(N)=O)NC(=O)Cc2ccc(Cl)cc2)cc1[N+](=O)[O-] (centres undefined) returned Bfl-1 A1 inh 0, ALR inh 2, AHR act 3, VLA-4 inh -1, Efflux pump mplx 0 and Mot1-301 SUMO 0.
Screening CNC(=O)CC1C(=O)N(c2ccc(F)cc2)C(=S)N1NC(=O)c1ccc(Br)cc1 (centres undefined) returned Bfl-1 A1 inh 0, ALR inh 25, AHR act 0, VLA-4 inh 5, Efflux pump mplx 0 and Mot1-301 SUMO -8.
C=CCNC(=O)c1c(C(F)(F)F)nn(C)c1Cl was read as Bfl-1 A1 inh 0, ALR inh -12, AHR act 3, VLA-4 inh -1, Efflux pump mplx 0 and Mot1-301 SUMO 625.
